Experimental data from ChEMBL document CHEMBL2218924, “A broad activity screen in support of a chemogenomic map for kinase signalling research and drug discovery” (Biochem J, 2013).

Target: Proto-oncogene tyrosine-protein kinase ROS (Homo sapiens) (UniProt P08922)
Conditions: at 1 µM

Sequence of Proto-oncogene tyrosine-protein kinase ROS (Homo sapiens) (P08922 whole entry): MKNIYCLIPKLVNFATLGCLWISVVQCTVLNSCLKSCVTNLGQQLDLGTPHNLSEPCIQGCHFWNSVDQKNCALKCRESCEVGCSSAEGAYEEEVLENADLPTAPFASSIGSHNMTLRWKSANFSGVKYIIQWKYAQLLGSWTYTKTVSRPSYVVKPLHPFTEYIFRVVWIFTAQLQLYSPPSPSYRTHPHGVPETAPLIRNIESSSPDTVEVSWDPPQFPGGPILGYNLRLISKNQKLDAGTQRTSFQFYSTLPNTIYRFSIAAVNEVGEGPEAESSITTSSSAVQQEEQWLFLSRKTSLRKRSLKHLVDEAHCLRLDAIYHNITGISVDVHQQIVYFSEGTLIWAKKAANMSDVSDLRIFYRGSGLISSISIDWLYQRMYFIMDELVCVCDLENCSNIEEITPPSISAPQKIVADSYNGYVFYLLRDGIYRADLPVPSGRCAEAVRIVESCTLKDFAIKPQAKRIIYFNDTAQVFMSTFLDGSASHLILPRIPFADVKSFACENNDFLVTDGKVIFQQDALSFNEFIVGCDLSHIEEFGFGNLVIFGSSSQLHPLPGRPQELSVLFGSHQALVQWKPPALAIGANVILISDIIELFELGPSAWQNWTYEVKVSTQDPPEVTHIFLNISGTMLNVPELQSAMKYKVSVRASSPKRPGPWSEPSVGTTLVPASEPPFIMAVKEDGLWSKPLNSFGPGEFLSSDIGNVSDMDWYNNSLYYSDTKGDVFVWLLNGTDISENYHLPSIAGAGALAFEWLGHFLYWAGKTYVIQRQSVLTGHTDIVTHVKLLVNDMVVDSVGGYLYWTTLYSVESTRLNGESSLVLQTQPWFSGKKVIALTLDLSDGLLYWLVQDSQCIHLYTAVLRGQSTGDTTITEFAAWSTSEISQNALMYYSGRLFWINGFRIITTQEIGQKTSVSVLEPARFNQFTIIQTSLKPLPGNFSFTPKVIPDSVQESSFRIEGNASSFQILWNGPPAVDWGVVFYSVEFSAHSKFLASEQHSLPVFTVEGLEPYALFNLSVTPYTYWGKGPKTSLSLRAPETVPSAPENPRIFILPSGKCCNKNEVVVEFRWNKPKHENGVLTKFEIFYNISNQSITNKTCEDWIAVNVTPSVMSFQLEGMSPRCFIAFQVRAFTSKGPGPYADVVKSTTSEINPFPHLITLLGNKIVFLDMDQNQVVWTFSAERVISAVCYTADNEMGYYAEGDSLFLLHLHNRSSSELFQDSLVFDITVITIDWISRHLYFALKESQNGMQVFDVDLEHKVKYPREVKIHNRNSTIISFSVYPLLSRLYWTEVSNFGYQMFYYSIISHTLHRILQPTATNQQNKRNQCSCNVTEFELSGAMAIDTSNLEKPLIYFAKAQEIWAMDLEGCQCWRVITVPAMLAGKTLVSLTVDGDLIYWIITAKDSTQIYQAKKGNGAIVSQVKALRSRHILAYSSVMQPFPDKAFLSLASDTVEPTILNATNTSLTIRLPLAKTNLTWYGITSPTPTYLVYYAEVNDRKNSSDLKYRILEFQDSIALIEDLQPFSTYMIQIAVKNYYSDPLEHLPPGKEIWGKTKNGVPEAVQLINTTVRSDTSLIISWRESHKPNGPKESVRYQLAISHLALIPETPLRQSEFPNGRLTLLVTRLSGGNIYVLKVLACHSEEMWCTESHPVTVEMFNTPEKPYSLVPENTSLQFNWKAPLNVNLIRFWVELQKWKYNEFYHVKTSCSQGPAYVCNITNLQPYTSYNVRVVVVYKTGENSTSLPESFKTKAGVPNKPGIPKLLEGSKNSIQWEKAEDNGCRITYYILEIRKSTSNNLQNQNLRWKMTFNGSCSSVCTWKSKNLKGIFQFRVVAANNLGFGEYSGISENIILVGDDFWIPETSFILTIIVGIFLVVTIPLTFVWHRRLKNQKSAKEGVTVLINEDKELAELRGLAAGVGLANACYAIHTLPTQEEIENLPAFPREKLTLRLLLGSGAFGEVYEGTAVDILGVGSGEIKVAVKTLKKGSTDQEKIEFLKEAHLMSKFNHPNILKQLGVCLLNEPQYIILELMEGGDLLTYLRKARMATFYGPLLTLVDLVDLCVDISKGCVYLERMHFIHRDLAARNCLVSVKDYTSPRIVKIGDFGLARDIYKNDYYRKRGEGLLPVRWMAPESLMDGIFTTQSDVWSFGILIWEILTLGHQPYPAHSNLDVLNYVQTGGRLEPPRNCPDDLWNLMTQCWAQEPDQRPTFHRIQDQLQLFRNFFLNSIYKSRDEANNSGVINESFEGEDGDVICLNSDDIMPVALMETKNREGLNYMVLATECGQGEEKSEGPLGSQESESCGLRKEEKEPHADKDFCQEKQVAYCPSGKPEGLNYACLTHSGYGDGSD

Structure (SMILES)	residual activity [%]
Nc1nc(Nc2ccc(S(N)(=O)=O)cc2)nn1C(=O)c1c(F)cccc1F	101
Cn1c2ccccc2c2c3c(c4c5ccccc5n(CCC#N)c4c21)CNC3=O	1
COc1ccc(COc2ccc(Cc3cnc(N)nc3N)cc2OC)cc1	81
COc1cc2nccc(Oc3ccc(NC(=O)Nc4cc(C)on4)c(Cl)c3)c2cc1OC	24
N#Cc1c(NC(=O)c2cccc3ccccc23)sc2c1CCCC2	93

Target: Proto-oncogene tyrosine-protein kinase ROS (Homo sapiens) (UniProt P08922)
Conditions: at 10 µM

Structure (SMILES)	residual activity [%]
Nc1nc(Nc2ccc(S(N)(=O)=O)cc2)nn1C(=O)c1c(F)cccc1F	82
CCCCc1c(-c2ccc(OC)cc2)[nH]c2nccnc12	88
Cn1c2ccccc2c2c3c(c4c5ccccc5n(CCC#N)c4c21)CNC3=O	3
COc1cc2nccc(Oc3ccc(NC(=O)Nc4cc(C)on4)c(Cl)c3)c2cc1OC	16
c1ccc(-c2cnc(Nc3ccc(OCCN4CCCC4)cc3)s2)cc1	80
N#Cc1c(NC(=O)c2cccc3ccccc23)sc2c1CCCC2	96
